Source: PubChem
Shown are actives, neighbours in structure and some others; about 7.9% of the full set was active somewhere.
FMDV inh – antivirals against foot and mouth disease virus | FMDV antiviral cell-based qHTS | Potency, µM (top dose mostly 57.9 µM), actives largely listed as inhibitors | actives 1.2% (n = 410,000) | AID 1159524; calls by dose curve; tested in HEK293T cells; note: read-out not given here; nearly all actives have a fitted effect of over 45% in size
Marburg entry inh – Marburg virus entry inhibition. Marburg virus pseudotyped entry inhibition, cell reporter. Potency, µM (doses to about 37.8 µM), most hits filed as inhibitors. AID 540276. actives 1.8% (n = 300,000); calls by dose curve; tested in HEK293 cells
HCMV antiviral – blocks human cytomegalovirus replication; HFF cells, HCMV-luciferase reporter, 72 h; stronger effect = lower value; AID 1259415; activity change, negative = inhibition, % at 57.5 µM; actives 4.5% (n = 410,000); in the data active = activity change below about -60%; inconclusive = no clear call, values can overlap the other calls; inactive = above about -39%
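Compounds were evaluated in HFFs infected with an HCMV luciferase reporter virus (MOI 1 PFU/cell). Luciferase in lysates collected 72 h post infection served as the replication measure.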
Lassa entry inh – blocks Lassa virus binding to or entry into cells; actives 1.2% (n = 300,000); Lassa virus pseudotype entry inhibition, cell reporter; Potency, µM (series often up to 37.9 µM), most hits filed as inhibitors; calls by dose curve; tested in HEK293 cells; note: nearly all actives have a fitted effect of over 50% in size
HCV inhibitor – blocks hepatitis C virus; actives 3.4% (n = 340,000); AID 651820; Potency, µM (series often up to 41.8 µM), hits mostly inhibitors; Huh7.5.1 HCVcc-Cre infection, luciferase reporter, 44 h; active = well fitted inhibition curve with a large enough effect; inconclusive = small, poorly fitted or top-dose-only effect, or another doubt; inactive = no such curve, though single readings can be large or run the other way
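Luciferase read-out (15 sec integration) after a 15 min room-temperature substrate step quantifies HCVcc-Cre infection. Cells, 1,000 per well, had compound added 4 h post-plating, then virus at ~0.5 moi, and were cultured 44 h.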
Large screens that a line does not name were inactive; ! = not active in a repeat.

COC(=O)[C@@]1(C=C[C@@H](C)[C@H](OC)c2ccccc2Br)[C@@H]2OCCC[C@@H]21	none (no result: FMDV inh, HCMV antiviral, Lassa entry inh, HCV inhibitor)
CCN1CCOC(=O)C1CC(=O)Nc1ccc(Br)cc1 (stereo not given)	none (no result: HCV inhibitor)
O=[N+]([O-])c1cc([N+](=O)[O-])c2cc3ccccc3nc2c1	FMDV inh 28.2µM, Marburg entry inh inconclusive, Lassa entry inh inconclusive, HCV inhibitor inconclusive
COCC(C)NC(=S)NC(=O)c1cc(S(=O)(=O)N2CCOCC2)ccc1C (stereo not given)	HCMV antiviral inconclusive
COc1cc2[nH]c(=O)n(CCCCCC(=O)N3CCN(c4ccc(Cl)cc4)CC3)c(=O)c2cc1OC	FMDV inh 18µM (no result: HCV inhibitor)
CNCCCOc1ccc2c(c1)CCC2	Marburg entry inh inconclusive
CCCCNS(=O)(=O)c1ccc2nc(SCC(=O)Nc3ccccc3Cl)[nH]c2c1	Marburg entry inh inconclusive, HCMV antiviral -82, Lassa entry inh inconclusive, HCV inhibitor 13µM
Cc1cc(NCCC(C)C)n2nc(C)c(-c3ccccc3)c2n1	Marburg entry inh inconclusive, HCV inhibitor 8.9µM
C/C(=N\Nc1cc(C)nc(-c2ccccc2O)n1)c1ccccc1O	HCV inhibitor 11.2µM (no result: Marburg entry inh, Lassa entry inh)
COc1cc(=O)n2c(c1C(=O)NCc1ccco1)CCN(Cc1ccc3ccccc3c1)CC2	none (no result: Marburg entry inh, HCMV antiviral, Lassa entry inh, HCV inhibitor)
Cc1cc(C)c(S(=O)(=O)Nc2ccccc2C(=O)OCC(=O)NCc2ccccc2)c(C)c1	Marburg entry inh inconclusive, HCMV antiviral inconclusive, Lassa entry inh 10µM
COc1ccc(C(=O)Nc2cc(OC)ccc2OC)cc1	HCV inhibitor 11.2µM
Cc1cc(N2CCOCC2)nc2ccc(NC(=O)CCC(=O)N3CCN(c4ccccc4F)CC3)cc12	Marburg entry inh inconclusive, Lassa entry inh inconclusive, HCV inhibitor 22µM
O=C(CNCCc1ccc(Cl)cc1)Nc1ccc(C(=O)N2CCCCC2)cc1	Marburg entry inh 11µM, HCMV antiviral inconclusive, Lassa entry inh inconclusive
COc1ccc([C@@H]2C(C(=O)N3CCCC3)CC(=O)N2C(=O)CCc2ccccc2)cc1 (stereo not given in full)	none (no result: FMDV inh, Marburg entry inh, Lassa entry inh, HCV inhibitor)
COc1ccc(NC(=O)O/N=C2/CCCc3ccc(OC)cc32)cc1	Marburg entry inh inconclusive, HCMV antiviral -73, Lassa entry inh inconclusive, HCV inhibitor 2.8µM
Cc1cnc(NC(=O)COc2ccccc2Cl)s1	FMDV inh 10µM, Marburg entry inh 2.3µM, Lassa entry inh 1.8µM
CCOc1ccc(CNC(=O)Nc2ccc3c(c2)N(C)C(=O)c2ccccc2S3)cc1	FMDV inh inconclusive, HCMV antiviral -62 (no result: HCV inhibitor)
Cc1cccc(/C=N/NC(=O)c2cccc([N+](=O)[O-])c2)n1	none
C/C(=N\Nc1ccc(Cl)cc1)c1ccccn1	Marburg entry inh inconclusive (no result: HCV inhibitor)
O=C(Nc1nc(-c2cccs2)cs1)c1ccc(S(=O)(=O)N2CCCC2)cc1	FMDV inh 10µM, Marburg entry inh 12µM, HCMV antiviral -90, Lassa entry inh 21µM, HCV inhibitor inconclusive
CCC(C)Sc1cccc(-c2nc3ccc(C)cn3c2NCc2ccccc2)c1 (stereo not given)	FMDV inh 31.6µM! (no result: Marburg entry inh, Lassa entry inh)
CCCn1c(=O)c2sccc2n2c(CCCC(=O)NCCOC)nnc12	HCMV antiviral inconclusive (no result: Marburg entry inh, HCV inhibitor)
CCN1CCN(c2ccc(S(=O)(=O)N3CCCCC3)cc2NC(=O)COc2ccc(Cl)c(C)c2)CC1	Marburg entry inh inconclusive, HCV inhibitor 11µM
Cn1c(=O)[nH]c(=O)c2c1nc(Br)n2Cc1cccc(Br)c1	Marburg entry inh inconclusive, HCMV antiviral -82, Lassa entry inh inconclusive, HCV inhibitor inconclusive
CC(=O)C(=Cc1ccc(Cl)cc1)C(=O)c1ccccc1	FMDV inh 28.2µM (no result: Marburg entry inh, Lassa entry inh, HCV inhibitor)
CC(O)(COc1ccccc1)c1ccc2c(c1)CN(Cc1cccn1-c1ccccn1)CCO2 (stereo not given)	none (no result: Marburg entry inh, HCMV antiviral, Lassa entry inh, HCV inhibitor)
O=C(NC1CCCC1)c1cn(C2CCCN(Cc3ccc4c(c3)OCCO4)C2)nn1 (stereo not given)	none (no result: Marburg entry inh, HCMV antiviral, Lassa entry inh, HCV inhibitor)
CCOC(=O)C(C(=O)NCCCN1CCOCC1)C1CCCCC1 (stereo not given)	HCMV antiviral -104.7
OC1CCC(Br)CC1C1NC2=C(CCCC2)S1 (stereo not given)	none (no result: FMDV inh, HCMV antiviral, Lassa entry inh, HCV inhibitor)
CC(Oc1ccc(Cl)cc1Cl)c1ccnc2nc(N3CCOCC3)nn12 (stereo not given)	FMDV inh inconclusive, Marburg entry inh inconclusive, HCMV antiviral -77.4
COc1cc(OC)cc(C(=O)NC(=S)Nc2cc3oc4ccccc4c3cc2OC)c1	Marburg entry inh inconclusive, Lassa entry inh inconclusive, HCV inhibitor 1.78µM
C[C@@H](NC(=O)CN(c1ccccc1)S(=O)(=O)N(C)C)c1ccccc1	HCMV antiviral -105 (no result: HCV inhibitor)
CCN1C(=O)c2ccccc2Sc2ccc(NC(=O)Cc3ccc(OC)c(OC)c3)cc21	Lassa entry inh inconclusive (no result: Marburg entry inh, HCV inhibitor)
CCc1ccc(S(=O)(=O)Nc2cc3c(cc2C)n(C)c(=O)c(=O)n3C)cc1	none (no result: Marburg entry inh, HCV inhibitor)
COc1ccc(NC(=O)COc2ccc(N(C)S(=O)(=O)c3ccc(Cl)cc3)cc2)cc1OC	FMDV inh 10µM, Marburg entry inh inconclusive, HCMV antiviral -87.6, Lassa entry inh inconclusive, HCV inhibitor 0.631µM
Cn1nnnc1Sc1ncnc2scc(-c3ccc(F)cc3)c12	FMDV inh 15.8µM, Marburg entry inh 8.2µM, HCMV antiviral -76.4, Lassa entry inh 4.11µM, HCV inhibitor inconclusive
Cc1cc(C)c2ccc(N)nc2c1O	Marburg entry inh inconclusive, HCMV antiviral -104.9, Lassa entry inh inconclusive, HCV inhibitor 11.2µM
CCN1CCN(c2cc(C)c3cc(NC(=O)/C=C/c4ccc(C)cc4)ccc3n2)CC1	Marburg entry inh inconclusive (no result: HCV inhibitor)
CCC(CC)c1nn2c(=O)cc(COc3ccc(NC(=O)c4cccc(Cl)c4)cc3)nc2s1	none (no result: HCV inhibitor)
CCOc1ccc(-c2nnc(SCC(=O)NCc3ccc(C)cc3)nc2-c2ccc(OCC)cc2)cc1	Lassa entry inh inconclusive (no result: Marburg entry inh, HCV inhibitor)
CSc1ccccc1NC(=O)CSc1cccc[n+]1[O-]	HCMV antiviral -99.8
O=C(NCc1ccncc1)c1ccc(-c2ccc(F)c(F)c2)c2ccoc12	FMDV inh inconclusive, HCMV antiviral -73 (no result: Marburg entry inh, Lassa entry inh, HCV inhibitor)
C1CCC(C2C3=C(NC4NCNN42)C2=C(CCCC2)CCC3)CC1 (stereo not given)	none (no result: FMDV inh, HCMV antiviral, Lassa entry inh, HCV inhibitor)
CC(=O)C1=CN(CCc2c[nH]c3ccccc23)C(=O)NC1c1ccccc1 (stereo not given)	none (no result: FMDV inh, HCMV antiviral, Lassa entry inh, HCV inhibitor)
CC(C)C[C@H]1CN([C@@H](CC(C)C)CN2CCC[C@@H]2CN2C(=O)C(=O)NC[C@@H]2Cc2ccccc2)C(=O)C(=O)N1CC1CCCCC1	HCMV antiviral -65.9 (no result: Marburg entry inh, Lassa entry inh)
CC(=O)Nc1cc(C(=O)Nc2ccc3c(c2)N(C)C(=O)c2ccccc2S3)ccc1C	none (no result: Marburg entry inh, HCV inhibitor)
Cc1ccc(OCCCN2C(=O)C(=O)c3cccc(C)c32)cc1	Marburg entry inh inconclusive, Lassa entry inh inconclusive
COc1cc(OC)c(NC(=O)N2CCc3c(sc4c3CCCC4)C2c2ccccc2)cc1Cl (stereo not given)	none (no result: Marburg entry inh, HCV inhibitor)
CCOc1ccc(C(OC(=O)c2ccco2)C(=O)NCc2ccc(C)cc2)cc1 (stereo not given)	HCMV antiviral -74
COc1cccc(CNC(=O)C2CCN(C(=O)N3CCOc4ccc(Cl)cc43)CC2)c1OC	Lassa entry inh inconclusive (no result: Marburg entry inh, HCV inhibitor)
Cc1ccccc1C1c2[nH]c3ccccc3c2C[C@H]2C(=O)N(c3ccccc3C(=O)NCCN3CCOCC3)C(=O)N12 (stereo not given in full)	HCV inhibitor inconclusive (no result: Marburg entry inh, Lassa entry inh)
CCN(CC)S(=O)(=O)c1cccc(NC(=O)CN(C)Cc2cccc(OC)c2)c1	FMDV inh inconclusive, Marburg entry inh 23.1µM, HCMV antiviral inconclusive, Lassa entry inh 11.2µM, HCV inhibitor inconclusive
